Assay outcomes (PubChem BioAssay)
Sampled rows, rich in hits. Any-hit rate of the full collection: about 11%.
PNC assembly inh – High Content Assay for Compounds that inhibit the Assembly of the Perinucleolar Compartment | actives 3.1% (n = 140,000) | PC3M PTB-GFP, PNC prevalence imaging, 16 h; hits give low values | activity change (PNC), negative = inhibition, % at 10 µM;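 active = readout at or below -70, meaning at least 70% loss of cells showing the perinucleolar compartment, a nuclear body marking cancer cells; inconclusive = readout between -30 and a set limit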;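 note: plate controls were DMSO wells for no effect and camptothecin positive control wells for full effect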
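PC3M cells stably expressing PTB-GFP, 750–1000 cells/well, treated 16 h at 37 °C with compound (23 nl of library stock), in duplicate. After paraformaldehyde fixation and Hoechst stain, imaged at 20x; PNC prevalence scored by image analysis.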
ALDH1A1 inh – qHTS Assay for Inhibitors of Aldehyde Dehydrogenase 1 (ALDH1A1); Aldehyde dehydrogenase 1A1 (Homo sapiens), P00352; Purified ALDH1A1, NADH fluorescence, propionaldehyde substrate; Potency, µM (series often up to 75.3 µM), for the others: at the top dose activity, negative = inhibition, usual class: inhibitors; actives 7.3% (n = 220,000); AID 1030, 2008;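 note: potency is the fitted concentration of half-maximal effect; plate controls were no enzyme wells and a reference inhibitor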
Target sequence (P00352 whole entry, looked up): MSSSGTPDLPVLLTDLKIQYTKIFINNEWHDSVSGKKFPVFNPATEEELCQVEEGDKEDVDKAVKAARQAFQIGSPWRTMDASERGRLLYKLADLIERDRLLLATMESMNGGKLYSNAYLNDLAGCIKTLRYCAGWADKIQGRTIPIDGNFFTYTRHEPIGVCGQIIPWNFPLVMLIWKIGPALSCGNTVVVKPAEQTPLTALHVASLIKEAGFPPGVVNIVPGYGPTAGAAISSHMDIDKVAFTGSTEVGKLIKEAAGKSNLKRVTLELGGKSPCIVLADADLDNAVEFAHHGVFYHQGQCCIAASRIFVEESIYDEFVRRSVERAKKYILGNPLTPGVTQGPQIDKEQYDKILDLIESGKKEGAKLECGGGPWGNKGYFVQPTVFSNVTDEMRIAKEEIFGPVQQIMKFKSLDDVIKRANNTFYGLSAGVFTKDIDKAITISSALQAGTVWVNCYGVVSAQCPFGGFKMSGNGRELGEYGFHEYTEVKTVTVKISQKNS
HPGD block – qHTS Assay for Inhibitors of HPGD (15-Hydroxyprostaglandin Dehydrogenase); Potency, µM, without a hit: at the highest dose activity change, negative = inhibition, usual class: inhibitors; actives 4.3% (n = 150,000); purified HPGD, NADH fluorescence kinetic, PGE2 substrate; 15-hydroxyprostaglandin dehydrogenase [NAD(+)] (Homo sapiens), P15428; AID 894, 2007; note: potency is the fitted concentration of half-maximal effect
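NADH formation kinetics: reaction with 30 uM PGE2 and 1 mM NAD+ (final), 20 nM enzyme, Tris-HCl pH 8 with Tween 20, after 15 min compound preincubation at room temperature. Fluorescence change, last versus first of five reads.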
The depositor's hits bear a star; ? = inconclusive; / = no result shown; [ ] = dose if it differs, or a comment. Unless noted, calls come from the whole dose curve; as a rule, active = well fitted inhibition curve with a large enough effect (not every such curve was filed as active); inconclusive = small, poorly fitted or top-dose-only effect, or another doubt; inactive = no such curve, though single readings can be large or run the other way. Unless noted, % is set by controls: 0 for no effect and ±100 for the full control effect.

SMILES	PNC assembly inh	ALDH1A1 inh	HPGD block
COc1cc(OC)cc(C(=O)NC(=S)NNC(=O)c2cnccn2)c1	?	39.8µM*	-26.1%
Cc1ccc(NNC(=O)c2ccc(Cl)cc2)nn1	/	-6.6%	/
N#Cc1cccc(Oc2ccc(-c3cnc4ccccc4n3)cc2)c1C#N	-5.3	11.1%	-20.0%
CCOC(=O)c1cccc(NC(=O)CSc2nnc(COc3ccccc3)n2CC)c1	-15.1	-4.8%	-1.1%
Cc1ccc(OCCCCNC(C)(C)C)c([N+](=O)[O-])c1	-24.6	12.6µM*	-4.0%
O=C(/C=C/c1c(Cl)nc2ccccn12)N1CCCCC1	/	11.2µM*	/
CCCc1cc(=O)[nH]c(SCC(=O)c2cc(C)n(-c3c(C)n(C)n(-c4ccccc4)c3=O)c2C)n1	/	0.1%	/
Cc1o[nH]c(=O)c1CC[C@H](N)C(=O)O	/	5.8%	-7.4%
O=C1CN(C(=O)Cn2ncc(Cl)c(Cl)c2=O)c2ccccc2N1	/	3.16µM*	/
O=C(O)/C(=C\c1ccccc1)c1ccccc1	/	10.8%[13.5 µM]	-13.2%
COc1cc2c(cc1NC(=O)CSc1ccccn1)oc1ccccc12	89.1	6.9%	-3.0%
CC(C)[C@H](NC(=O)c1ccc(C(C)(C)C)cc1)C(=O)Nc1nnc(C2CC2)s1	21.5	4.9%	-3.6%
CCOc1ccc(/C=N/NC(=S)NC2CC3C=CC2C3)cc1 (configuration not stated)	/	-2.8%	/
Cc1cc(=O)oc2cc(OCC(=O)N3CC(C)OC(C)C3)ccc12 (configuration not stated)	-4.8	?	?
O=C1CC(N2CCC(O)(c3ccc(Br)cc3)CC2)C(=O)N1c1ccc(Cl)cc1 (configuration not stated)	29.8	-11.4%	-1.1%
CC(C)CC(=O)Nc1cccc(NC(=O)CC(C)C)n1	-29.8	11.8%	-0.7%
Cc1nc2ccccc2n1CC(=O)N1CC(=O)Nc2ccccc21	24.9	?	-2.7%
CCOC(=O)c1cnc(SCC(=O)Nc2cc(OC)cc(OC)c2)nc1N	?	-11.0%	0.6%
CC(=O)C1=NOC(CNc2ncc(C(F)(F)F)cc2Cl)C1 (configuration not stated)	/	1.6%	/
Cc1ccc(C(=O)Nc2nnc(-c3ccco3)o2)cc1	20.0	7.2%	-8.5%
CCC(C)C(NC(=O)C1CCC(C)CC1)C(=O)Nc1cc(OC)ccc1OC (configuration not stated)	-8.5	5.4%	-15.2%
COc1ccc(-n2nc(C(=O)Nc3nc4ccc(OC)cc4s3)c3ccccc3c2=O)cc1	-9.7	4.8%	-16.4%
CC(C)(C)SCCNS(=O)(=O)c1ccccc1	1.6	?	-11.2%
N#C/C(=C\c1ccc(N2CCOCC2)o1)c1ccccc1	-90.1*	11.2µM*	?
O=C(NC1CCCCCC1)c1cccs1	?	?	25.1µM*
SMILES	PNC assembly inh	ALDH1A1 inh	HPGD block
COc1ccccc1C(=O)Oc1ccc2c(c1)O/C(=C\c1ccncc1)C2=O	24.4	?	-27.3%
CSc1nnc(CSc2cc(C)nc(N(C)C)n2)o1	?	-6.6%	-14.3%
O=C(Nc1ccc(F)cc1F)c1ccccc1-c1ccccc1	-9.7	5.8%	/
CCc1nc2c(sc3nc4c(cc32)COC(C)(C)C4)c(=O)n1Cc1ccco1	?	2.51µM*	-27.5%
NC(Cc1c[nH]c2ccccc12)C(=O)NCC(=O)O (configuration not stated)	/	2.1%	-3.1%
C[C@@](N)(Cc1c[nH]c2ccccc12)C(=O)O	/	-2.5%[13.5 µM]	-0.9%
CSC1=C(C#N)C(c2cccc(Br)c2)CC(=O)N1 (configuration not stated)	-0.8	5.2%	-15.2%
CNc1ccc2nnc(C(F)(F)C(F)(F)C(F)(F)F)n2n1	/	9.4%	/
CCC(=O)NC1CCc2cccc(OC)c2C1 (configuration not stated)	/	4.6%	/
Cn1c(=O)c2c(nc(CN3CCN(CCO)CC3)n2Cc2cccc3ccccc23)n(C)c1=O	8.4	4.47µM*	-2.1%
CC(C)(C)NC(=O)CSc1nc2ccc(NC(=O)CSc3nnc(N)s3)cc2s1	?	-1.8%	31.6µM*
COC1CCCCC1Nc1ccc(C)c(C)c1 (configuration not stated)	-25.7	10µM*	-4.9%
CO[C@H]1COC(=O)C/C=C\[C@H](C)[C@@H](OC)COC(=O)[C@H](C)COC(=O)C/C=C\[C@@H]1C	/	-4.5%[13.5 µM]	/
CC(C)(C)c1ccc(S(=O)(=O)CC(O)CSc2nc3c(cc2C#N)CCCC3)cc1 (configuration not stated)	-20.0	2µM*	?
O=C(Cc1ccccc1)NCc1cccnc1	/	-4.9%	/
C/C(CC(=O)N(C(C)C)C(C)C)=N\NC(=O)c1ccccc1Br	33.6	-4.4%	-8.9%
COc1ccc(-c2nc3cnc(Nc4ccccc4)nc3n(CCC#N)c2=O)cc1	/	-0.5%	-3.4%
O=S(=O)(c1ccccc1)N1CCC2(CCCN(c3ncccn3)C2)CC1	/	-4.1%	-14.3%
Cc1noc(C)c1C(=O)N1CCC2(CCN(C(=O)NC(C)C)CC2)CC1	/	7.7%	-7.2%
CSc1sc(C(=O)NCC2CC2)c(-c2cccs2)c1C#N	/	8.91µM*	/
COCCNC(=O)COC(=O)/C=C/c1c(C)nn(Cc2ccc(Cl)cc2Cl)c1Cl	?	-10.5%	/
Cc1cccc(C(=O)Nc2ccc(O)c3c(=O)cc(-c4ccccc4Cl)oc23)c1	60.3	1.0%	-10.4%
CCOC(=O)c1[nH]c(CO)c(C(=O)OCC)c1C	/	4.1%	/
O=C(NCc1ccc(Cl)cc1)C(=O)NCC1OCCN1C(=O)c1cccs1 (configuration not stated)	-28.7	14.5%	-3.0%
FB(F)F	/	1.0%	4.6%
SMILES	PNC assembly inh	ALDH1A1 inh	HPGD block
CC(C)(C)c1cc(C(c2cccnc2)N2CCN(CCO)CC2)cc(C(C)(C)C)c1O (configuration not stated)	3.4	?	14.1µM*
CCOC(=O)C1CCN(C(=S)Nc2ccc(C)cc2)CC1	/	3.6%	/
CC(/C=N/NC(=O)c1ccc2nc(C)[nH]c2c1)=C\c1ccccc1	-6.3	?	?
Cc1cc[n+](-c2[nH]c(=O)sc2/C=N/NC([S-])=Nc2ccccc2)cc1	-19.8	25.1µM*	-28.8%
CC1(C)CC(=O)C(C=NCCN2CCNCC2)=C(O)C1	/	-3.4%	/
Cc1csc(NC(=O)CCNC(=O)c2ccc([N+](=O)[O-])cc2)n1	0.0	?	-7.3%
Cn1cccc1CC(=O)N/N=C\c1cccs1	9.3	-8.5%	?
Cn1c(=O)c2ncn(CC(=O)N=Nc3c(O)[nH]c4ccccc34)c2n(C)c1=O	/	407.8%	/
